# Article PMC7862700, “An all-to-all approach to the identification of sequence-specific readers for epigenetic DNA modifications on cytosine”
# Key:
# Assay in all cases: DAPPL (digital affinity profiling via proximity ligation, sequencing); 10 mM Tris-HCl pH 7.5, 50 mM NaCl, 1 mM DTT, 4% glycerol, room temperature, 30 min; GST-TFs on glutathione beads, 16-mer random dsDNA library, 0.1% formaldehyde crosslink after washing; high values mean tight binding
# FEV = target: T1, FEV (Homo sapiens, UniProt Q99581 1-238); conditions: protein: recombinant; tags: N-terminal GST; dsDNA, one strand shown
# T1 sequence: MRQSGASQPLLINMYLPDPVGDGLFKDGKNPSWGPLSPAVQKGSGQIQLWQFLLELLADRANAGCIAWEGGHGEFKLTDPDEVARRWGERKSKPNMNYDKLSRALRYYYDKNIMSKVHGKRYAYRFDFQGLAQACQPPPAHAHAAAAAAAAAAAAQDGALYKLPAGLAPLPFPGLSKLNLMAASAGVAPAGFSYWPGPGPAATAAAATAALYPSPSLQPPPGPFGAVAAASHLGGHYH
# In short: (§1)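 After expression in yeast as GST fusions, human transcription factors were bound to glutathione beads, DNA-barcoded and mixed with a tag-only sample. The pools were incubated with 200 nmole of a 16-mer random double-stranded DNA library in Tris/NaCl/DTT/glycerol buffer (30 min, room temperature), washed and crosslinked with 0.1% formaldehyde. Proximity ligation with BsaI/T4 ligase ran for 1 h at 37 °C, before PCR amplification and sequencing on an Illumina NextSeq500. Binding signal is a hexamer's read frequency for a factor divided by its frequency for the tag-only sample.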
# ETV5 = ETV5 (Homo sapiens, UniProt P41161 1-510); conditions: protein: recombinant; tags: N-terminal GST; dsDNA, one strand shown
# In short: as §1
# HSF1 = HSF1 (Homo sapiens, UniProt Q00613 1-529); conditions: protein: recombinant; tags: N-terminal GST; chain copies: 3; dsDNA, one strand shown
# In short: as §1
# SPIC = target: T2, SPIC (Homo sapiens, UniProt Q8N5J4 1-248); conditions: protein: recombinant; tags: N-terminal GST; dsDNA, one strand shown
# T2 sequence: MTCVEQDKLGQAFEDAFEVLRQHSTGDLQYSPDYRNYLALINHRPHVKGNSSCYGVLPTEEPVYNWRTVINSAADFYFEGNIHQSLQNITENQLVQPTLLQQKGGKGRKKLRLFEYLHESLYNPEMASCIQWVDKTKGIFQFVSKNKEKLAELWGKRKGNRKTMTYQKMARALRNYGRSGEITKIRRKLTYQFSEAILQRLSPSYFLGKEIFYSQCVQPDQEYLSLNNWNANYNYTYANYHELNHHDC
# In short: as §1
# ELF4 = ELF4 (Homo sapiens, UniProt Q99607 1-663); conditions: protein: recombinant; tags: N-terminal GST; dsDNA, one strand shown
# In short: as §1
# ELK4 = target: T3, ELK4 (Homo sapiens, UniProt P28324-2 1-405); conditions: protein: recombinant; tags: N-terminal GST; dsDNA, one strand shown
# T3 sequence: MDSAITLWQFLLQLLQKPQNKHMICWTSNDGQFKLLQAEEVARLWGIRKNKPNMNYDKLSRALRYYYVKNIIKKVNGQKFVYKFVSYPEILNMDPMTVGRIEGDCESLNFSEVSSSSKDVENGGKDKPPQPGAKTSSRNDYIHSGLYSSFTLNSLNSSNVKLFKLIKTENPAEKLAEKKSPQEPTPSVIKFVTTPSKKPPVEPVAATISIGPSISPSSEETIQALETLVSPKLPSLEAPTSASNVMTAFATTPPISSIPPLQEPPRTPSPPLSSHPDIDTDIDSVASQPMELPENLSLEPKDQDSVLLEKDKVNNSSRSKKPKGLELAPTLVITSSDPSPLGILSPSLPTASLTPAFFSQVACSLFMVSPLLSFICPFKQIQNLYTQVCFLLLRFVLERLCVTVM
# In short: as §1
# ETV2 = target: T4, ETV2 (Homo sapiens, UniProt O00321 1-342); conditions: protein: recombinant; tags: N-terminal GST; dsDNA, one strand shown
# T4 sequence: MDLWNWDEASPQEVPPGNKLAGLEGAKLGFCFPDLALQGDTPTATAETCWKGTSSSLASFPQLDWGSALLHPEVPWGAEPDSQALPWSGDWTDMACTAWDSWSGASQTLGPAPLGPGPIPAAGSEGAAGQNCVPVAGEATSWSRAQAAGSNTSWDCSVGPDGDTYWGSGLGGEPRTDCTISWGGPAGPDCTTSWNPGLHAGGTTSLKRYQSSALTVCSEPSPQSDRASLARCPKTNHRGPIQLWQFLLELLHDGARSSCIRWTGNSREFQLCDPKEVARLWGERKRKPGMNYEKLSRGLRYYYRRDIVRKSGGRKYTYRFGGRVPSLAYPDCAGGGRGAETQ
# In short: as §1
# ELF3 = target: T5, ELF3 (Homo sapiens, UniProt P78545 1-371); conditions: protein: recombinant; tags: N-terminal GST; dsDNA, one strand shown
# T5 sequence: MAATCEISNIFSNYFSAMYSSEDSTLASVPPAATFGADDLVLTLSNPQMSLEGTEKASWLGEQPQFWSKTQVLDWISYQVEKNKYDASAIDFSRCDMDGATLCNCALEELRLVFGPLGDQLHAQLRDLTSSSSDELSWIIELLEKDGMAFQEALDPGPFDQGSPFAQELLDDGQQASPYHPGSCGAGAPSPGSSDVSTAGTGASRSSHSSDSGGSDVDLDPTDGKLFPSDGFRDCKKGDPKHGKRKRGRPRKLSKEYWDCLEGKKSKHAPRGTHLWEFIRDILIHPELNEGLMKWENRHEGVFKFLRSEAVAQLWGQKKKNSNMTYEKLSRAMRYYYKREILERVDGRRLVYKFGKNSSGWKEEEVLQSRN
# In short: as §1
# CRX = CRX (Homo sapiens, UniProt O43186 1-299); conditions: protein: recombinant; tags: N-terminal GST; dsDNA, one strand shown
# In short: as §1
# Sequence of ETV5 (P41161 whole entry): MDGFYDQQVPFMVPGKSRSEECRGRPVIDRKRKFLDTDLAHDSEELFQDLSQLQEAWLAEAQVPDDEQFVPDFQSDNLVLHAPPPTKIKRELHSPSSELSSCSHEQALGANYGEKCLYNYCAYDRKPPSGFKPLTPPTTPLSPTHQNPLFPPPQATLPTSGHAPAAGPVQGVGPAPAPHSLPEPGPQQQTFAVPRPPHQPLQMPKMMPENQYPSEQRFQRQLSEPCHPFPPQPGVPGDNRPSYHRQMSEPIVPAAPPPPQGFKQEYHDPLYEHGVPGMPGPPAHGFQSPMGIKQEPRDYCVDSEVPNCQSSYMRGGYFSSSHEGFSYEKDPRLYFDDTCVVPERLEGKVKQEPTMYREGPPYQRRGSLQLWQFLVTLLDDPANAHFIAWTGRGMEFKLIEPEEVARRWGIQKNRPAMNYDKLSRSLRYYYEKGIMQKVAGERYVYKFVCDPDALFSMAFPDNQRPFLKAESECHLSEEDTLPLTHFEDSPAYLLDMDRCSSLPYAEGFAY
# Sequence of CRX (O43186 whole entry): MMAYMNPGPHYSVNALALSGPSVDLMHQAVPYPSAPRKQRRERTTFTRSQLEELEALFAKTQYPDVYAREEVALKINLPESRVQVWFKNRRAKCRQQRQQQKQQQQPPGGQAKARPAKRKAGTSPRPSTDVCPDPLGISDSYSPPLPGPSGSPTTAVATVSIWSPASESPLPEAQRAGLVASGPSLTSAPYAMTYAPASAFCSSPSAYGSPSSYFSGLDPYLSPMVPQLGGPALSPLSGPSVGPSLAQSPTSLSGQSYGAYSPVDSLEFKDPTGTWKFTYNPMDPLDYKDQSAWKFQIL
# Sequence of HSF1 (Q00613 whole entry): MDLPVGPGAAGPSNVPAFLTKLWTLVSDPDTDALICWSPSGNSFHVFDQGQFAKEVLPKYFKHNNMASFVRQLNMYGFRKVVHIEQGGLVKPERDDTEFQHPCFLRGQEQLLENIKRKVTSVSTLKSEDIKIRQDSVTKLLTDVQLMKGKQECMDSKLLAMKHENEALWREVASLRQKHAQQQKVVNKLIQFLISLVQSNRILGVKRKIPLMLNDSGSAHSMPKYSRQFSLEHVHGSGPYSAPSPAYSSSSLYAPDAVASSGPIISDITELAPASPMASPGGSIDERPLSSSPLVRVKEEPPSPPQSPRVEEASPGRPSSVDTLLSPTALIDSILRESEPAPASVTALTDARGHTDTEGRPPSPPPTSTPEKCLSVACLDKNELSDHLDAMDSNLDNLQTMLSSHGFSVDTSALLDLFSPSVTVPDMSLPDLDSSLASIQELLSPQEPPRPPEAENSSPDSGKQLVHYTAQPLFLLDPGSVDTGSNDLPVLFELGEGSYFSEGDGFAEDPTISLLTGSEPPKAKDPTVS
# Sequence of ELF4 (Q99607 whole entry): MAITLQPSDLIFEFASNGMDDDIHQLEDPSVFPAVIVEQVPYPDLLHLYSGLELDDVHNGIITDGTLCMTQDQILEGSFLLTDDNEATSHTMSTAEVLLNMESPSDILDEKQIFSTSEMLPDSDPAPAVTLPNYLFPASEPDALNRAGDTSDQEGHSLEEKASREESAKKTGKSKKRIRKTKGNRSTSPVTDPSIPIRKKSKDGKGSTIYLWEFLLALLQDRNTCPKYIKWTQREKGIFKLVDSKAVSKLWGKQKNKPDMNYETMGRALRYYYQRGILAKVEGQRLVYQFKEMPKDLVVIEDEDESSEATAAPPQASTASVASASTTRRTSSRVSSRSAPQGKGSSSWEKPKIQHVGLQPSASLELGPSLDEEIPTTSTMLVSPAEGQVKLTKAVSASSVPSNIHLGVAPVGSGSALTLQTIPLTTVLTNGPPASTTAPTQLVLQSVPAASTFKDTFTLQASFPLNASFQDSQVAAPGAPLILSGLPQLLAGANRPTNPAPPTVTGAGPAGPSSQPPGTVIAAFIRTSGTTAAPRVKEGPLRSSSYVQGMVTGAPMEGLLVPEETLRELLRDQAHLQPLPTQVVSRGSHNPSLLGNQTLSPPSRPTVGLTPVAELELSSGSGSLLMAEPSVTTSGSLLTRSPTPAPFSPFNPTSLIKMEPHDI
sequence,measurement,setting,value
TCTCGG,binding signal,FEV,"1.31 fold enrichment (6-mer frequency, TF over GST control)"
same,binding signal,ETV5,"1.41 fold enrichment (6-mer frequency, TF over GST control)"
same,binding signal,HSF1,"1.89 fold enrichment (6-mer frequency, TF over GST control)"
same,binding signal,SPIC,"1.1 fold enrichment (6-mer frequency, TF over GST control)"
same,binding signal,ELF4,"1.4 fold enrichment (6-mer frequency, TF over GST control)"
same,binding signal,ELK4,"1.38 fold enrichment (6-mer frequency, TF over GST control)"
same,binding signal,ETV2,"1.48 fold enrichment (6-mer frequency, TF over GST control)"
same,binding signal,ELF3,"1.33 fold enrichment (6-mer frequency, TF over GST control)"
same,binding signal,CRX,"1.44 fold enrichment (6-mer frequency, TF over GST control)"
